According to PubChem BioAssay (NCATS):
“And” between values parts separate entries of the source, which are not always exact repeats. Equal entries are not always repeated. Records with an inconclusive call do not appear. The source made the active and inactive calls. Unless noted, the call rests on the fitted dose curve; in most records, active means well fitted curve in the direction sought with a large enough effect; inconclusive means small, poorly fitted or top-dose-only effect, or another doubt; inactive means no such curve, though single readings can be large; an effect the other way counts as inactive or inconclusive.

Key:
[1] = system: Zika virus NS2B-NS3 protease (unlinked complex); test: Primary screen GU Rhodamine qHTS for Zika virus inhibitors: Unlinked NS2B-NS3 protease assay (AID 1347159); further: on the % scale 0 is the no-effect control and ±100 the full control effect; nearly all actives have a fitted effect of over 60% in size
In short: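 A qHTS format was used, with compound concentrations ranging up to 114 microM. Each compound was preincubated with 25 nM NS2B-NS3 protease, and the substrate was then added at 1.5 microM. Curves were fitted with a 4-parameter Hill model.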

[2] = system: Zika virus NS2B-NS3 protease (linked construct); test: Primary screen NINDS Rhodamine qHTS for Zika virus inhibitors (AID 1347160); further: on the % scale 0 is the no-effect control and ±100 the full control effect; nearly all actives have a fitted effect of over 55% in size
In short: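 Kinetic fluorescence (Ex 480 nm, Em 540 nm) over 15 min with 1.5 microM Rhodamine110 peptide and 25 nM linked protease.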

[3] = target: Calcium and integrin-binding protein 1 (Homo sapiens) (UniProt Q99828); test: Primary qHTS for Identification of Calcium Integrin Binding Protein 1 (CIB1) Competitor (AID 1508620);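 further: GST tagged CIB1 binding a fluorescein labelled alphaIIb integrin peptide tracer; top concentration of the series differs between compounds; on the % scale 0 is the no-effect control and ±100 the full control effect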
In short: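 Fluorescence polarization competition: GST-tagged CIB1 (1 uM final) preincubated with compound 15 min at room temperature, then FITC-labelled alphaIIb peptide (100 nM final) added. After 15 min at room temperature, polarization read at Ex 480/Em 540.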

[4] = target: Cytochrome P450 2D6 (Homo sapiens) (UniProt P10635); test: Cytochrome P450 family 2 subfamily D member 6 (CYP2D6) small molecule antagonists: luciferase biochemical (cell-free) qHTS assay (AID 1645840; active means well fitted curve in the direction sought with a large enough effect in the repeat runs; an effect the other way counts as inactive or inconclusive; further: potency means the concentration at half of the fitted maximal effect; nearly all actives have a fitted effect of over 55% in size)
In short: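 P450-Glo luminescent screen: recombinant CYP2D6 enzyme–proluciferin substrate mix preincubated with compound 10 min at room temperature, then NADPH regeneration added for 1 h at room temperature. Detection reagent added for 20 min; luciferin light read as relative luminescence units.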

[5] = target: Cytochrome P450 2C9 (Homo sapiens) (UniProt P11712); test: Cytochrome P450 family 2 subfamily C member 9 (CYP2C9) small molecule antagonists: luciferase biochemical (cell-free) qHTS assay (AID 1645842; active means well fitted curve in the direction sought with a large enough effect in the repeat runs; an effect the other way counts as inactive or inconclusive; further: potency means the concentration at half of the fitted maximal effect; nearly all actives have a fitted effect of over 55% in size)
In short: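 Luminescence, after 20 min with luciferin detection reagent, reflected CYP2C9 turnover during a 1 h NADPH-driven reaction at 37C. Enzyme-substrate mix contained 0.4% bovine serum albumin and was preincubated with compound 10 min at room temperature.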

[6] = Primary qHTS for inhibitors of nuclear receptor binding SET domain protein 2 (NSD2) in an isogenic RCH-ACV NSD2 p.E1099K mutant (9B) (AID 1645876); further: nearly all actives have a fitted effect of over 70% in size; further: potency means the concentration at half of the fitted maximal effect
[7] = target: Glutathione peroxidase 1 (Homo sapiens) (UniProt P07203); test: Primary qHTS Assay for Inhibitors of Recombinant Selenoprotein Glutathione Peroxidase 1 (GPX1) (AID 1845191); further: nearly all actives have a fitted effect of over 65% in size
In short: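 GR-coupled assay: compounds preincubated 30 min at room temperature with GPX1, then reaction started with CHP; final 10 nM GPX1, 1 mM GSH, 0.5 mM CHP, 0.5 mM NADPH, 100 nM GR, 0.01% BSA, pH 7.5 Tris buffer. NADPH fluorescence (340/450 nm) read at 0 and 15 min.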

[8] = target: Phospholipid hydroperoxide glutathione peroxidase GPX4 (Homo sapiens) (UniProt P36969); test: Primary qHTS Assay for Inhibitors of Recombinant Selenoprotein Glutathione Peroxidase 4 (GPX4) (AID 1845192); further: on the % scale 0 is the no-effect control and ±100 the full control effect; nearly all actives have a fitted effect of over 65% in size
In short: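 GR-coupled assay: recombinant GPX4 preincubated 30 min with compound at room temperature; final 200 nM GPX4, 1 mM GSH, 0.5 mM cumene hydroperoxide, 0.5 mM NADPH, 100 nM GR, 0.01% BSA, pH 7.5 Tris. NADPH fluorescence (340/450 nm) read at 0 and 15 min.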

[9] = target: Luciferin 4-monooxygenase (Photinus pyralis) (UniProt P08659); test: Primary firefly luciferase (FLuc) qHTS assay for identification of artifact compounds. (AID 1845220); conditions: outcome: dose series up to 54.1 µM unless noted; further: nearly all actives have a fitted effect of over 60% in size
In short: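 Titrated compounds were incubated 15 min at RT, protected from light, with luciferin and ATP at 10 uM; reaction started with 10 nM FLuc, luminescence imaged at 5 min, and concentration-response fitted by Hill equation.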

[10] = Primary fluorescence-based thiol-reactive (MSTI) qHTS assay for identification of artifact compounds. (AID 1845221);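 further: thiol-reactive compounds lower the probe fluorescence signal; nearly all actives have a fitted effect of over 65% in size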
In short: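 Reactivity toward the thiol probe MSTI (4 uM) is scored by fluorescence at Ex/Em 525/598 nm after 1 h at room temperature. Acetyl-MSTI and MSTI define the activity scale.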

[11] = system: Nanoluciferase (engineered Oplophorus gracilirostris luciferase); test: Primary Nanoluciferase (NLuc) qHTS assay for identification of artifact compounds. (AID 1845222);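 further: NLuc secreted into diluted conditioned medium of S16 cells; 0% = DMSO and -100% = no enzyme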
In short: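 qHTS format, against NLuc in S16 cell-conditioned medium. Nano-Glo substrate 1:100 was added after 15 min at room temperature. Luminescence was taken after a further 5 min.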

[12] = Primary redox qHTS assay for identification of artifact compounds. (AID 1845223);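 further: 0% = DMSO and 100% = reference compound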
In short: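 Amplex Red (25 uM) and HRP (250 mU/mL) in HBSS, with compounds for 15 min, then 250 uM DTT for 30 min, room temperature, dark. Fluorescence 525/598 nm read; normalized to DMSO and 10 uM DA3003; Hill fit.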

[13] = system: C33A; test: Primary qHTS to identify gynecologic anti-cancer compounds using libraries of approved drugs and bioactive compounds (AID 1345084); conditions: Gynecologic cancer cell panel viability, ATPlite luminescence, 48 h; series mostly up to 57.5 µM; further: on the % scale 0 is the no-effect control and ±100 the full control effect; nearly all actives have a fitted effect of over 55% in size
In short: (§1)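 Measured: luminescence after ATPlite addition (15 min, RT). Exposure: 48 h, 37 C, 5% CO2.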

[14] = system: CAOV3; test: as above; conditions: Gynecologic cancer cell panel viability, ATPlite luminescence, 48 h; series mostly up to 57.5 µM
In short: as §1

[15] = system: CASKI; test: as above; conditions: Gynecologic cancer cell panel viability, ATPlite luminescence, 48 h; series mostly up to 57.5 µM
In short: as §1

[16] = system: Es-2; test: as above; conditions: Gynecologic cancer cell panel viability, ATPlite luminescence, 48 h; series mostly up to 57.5 µM
In short: as §1

[17] = system: HeLa; test: as above; conditions: Gynecologic cancer cell panel viability, ATPlite luminescence, 48 h; series mostly up to 57.5 µM
In short: as §1

[18] = system: Hek293T; test: as above; conditions: Gynecologic cancer cell panel viability, ATPlite luminescence, 48 h, control line for the selectivity index; series mostly up to 57.5 µM
In short: as §1

[19] = system: JEG-3; test: as above; conditions: Gynecologic cancer cell panel viability, ATPlite luminescence, 48 h; series mostly up to 57.5 µM
In short: as §1

[20] = system: OV90; test: as above; conditions: Gynecologic cancer cell panel viability, ATPlite luminescence, 48 h; series mostly up to 57.5 µM
In short: as §1

[21] = system: PA-1; test: as above; conditions: Gynecologic cancer cell panel viability, ATPlite luminescence, 48 h; series mostly up to 57.5 µM
In short: as §1

[22] = system: Tov-21-G; test: as above; conditions: Gynecologic cancer cell panel viability, ATPlite luminescence, 48 h; series mostly up to 57.5 µM
In short: as §1

[23] = system: Tov112D; test: as above; conditions: Gynecologic cancer cell panel viability, ATPlite luminescence, 48 h; series mostly up to 57.5 µM
In short: as §1

[24] = AP1 Signaling Pathway (AID 357; active means well fitted curve in either direction with a large enough effect, not every such curve was filed as active;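 further: ME-180 reporter cells stimulated with EGF at its EC50 level; on the % scale 0 is the no-effect control and ±100 the full control effect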)
In short: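 Modulation of EGF-driven AP-1 transcription was assessed with a beta-lactamase reporter in ME-180 cells. Compound and EC50 EGF were co-incubated 5 hours at 37 °C before 2.5-hour CCF4 loading at room temperature and dual-emission reading.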

[25] = target: Cytochrome P450 1A2 (Homo sapiens) (UniProt P05177); test: p450-cyp1a2 (AID 410; calls by dose curve;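 further: -100% = full effect of reference inhibitor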)
In short: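 20nM CYP1A2 with 100uM Luciferin-ME (at Km) in 100mM KPO4; compound preincubated 10 min, NADPH regeneration added, 60 min at room temperature. Luciferin quantified by luminescence after detection reagent; normalized to 57 uM furafylline.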

[26] = NFAT Signaling Pathway (AID 444; active means well fitted curve in either direction with a large enough effect, not every such curve was filed as active;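 further: carbachol stimulus at about its EC50 of 1 µM final; on the % scale 0 is the no-effect control and ±100 the full control effect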); conditions: Jurkat NFAT-bla M1, carbachol, beta-lactamase ratio, 5 h; at 17.2 µM (top of the series)
In short: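 Jurkat cells with NFAT-driven β-lactamase reporter and co-expressed M1 receptor, stimulated with carbachol (final 1 uM, ~EC50), compound titration, 5 h at 37 °C. CCF4 loaded 1 h at RT; 460/530 nm ratio gave %activity and AC50.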

[27] = target: Glucocorticoid receptor (Homo sapiens) (UniProt P04150); test: GR-GFP Redistribution (AID 450;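 active means compounds whose dose series gives a full or clear partial fitted curve of increased nuclear translocation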; further: potency means the concentration at half of the fitted maximal effect); conditions: U2OS GR-GFP nuclear translocation, laser cytometry, 2 h
[28] = target: Glucocorticoid receptor (Homo sapiens) (UniProt P04150); test: GR-EFC Redistribution (AID 451; calls by dose curve; further: potency means the concentration at half of the fitted maximal effect); conditions: CHO-K1 GR-EFC translocation, beta-gal luminescence, 2 h
In short: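 CHO-K1 cells expressing nuclear EA and GR-ED fragments of b-gal; compounds titrated up to 46 uM final, 2 h at 37 C. GR nuclear translocation read as complemented b-gal luminescence after 1 h RT detection.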

[29] = target: Mitogen-activated protein kinase 10 (Mus musculus) (UniProt Q61831); test: JNK3 AlphaScreen Assay (AID 530; active means well fitted curve in either direction with a large enough effect, not every such curve was filed as active;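 further: kinase came from lysate of stimulated human HepG2 cells; signal reports phosphorylation of biotinylated GST-cJun 1-79 at Ser73 with 10 µM ATP; on the % scale 0 is the no-effect control and ±100 the full control effect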)
In short: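 Pre-activated (IL-1β/TNFα) JNK3 in HepG2 lysates phosphorylates biotin-GST-cJun(1-79), 10 uM ATP; anti-phospho-cJun(Ser73) AlphaScreen read at room temperature, pH 7.6 Tris buffer. Compounds pre-incubated 15 min as titrations.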

[30] = target: 3',5'-cyclic-AMP phosphodiesterase 4B (Homo sapiens) (UniProt Q07343); test: qHTS Assay for Inhibitors of PDE-IV (AID 607; active means well fitted activation curve with a large enough effect in the main read-out, with a control signal flat, not every such curve was filed as active; further: % of control where 0% means no effect)
In short: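 The readout is membrane depolarisation from a cAMP-sensing CNG channel, detected with a potential dye at ex 535/em 590. Cells were HEK293-derived (endogenous PDE-IV) at 1000 cells/well, titrated up to 22.9 uM final.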

[31] = target: Cytochrome P450 2C9 (Homo sapiens) (UniProt P11712); test: qHTS Assay for Inhibitors and Substrates of Cytochrome P450 2C9 (AID 883); further: on the % scale 0 is the no-effect control and ±100 the full control effect; nearly all actives have a fitted effect of over 60% in size
In short: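 Signal: luciferase luminescence reporting luciferin produced by CYP2C9. Conditions: 10nM enzyme, Luciferin-H 100uM at KM, 25mM KPO4, 37C, 60 min NADPH-driven reaction. Reference: 57uM sulphaphenazole as 100% inhibition.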

[32] = target: Cytochrome P450 2D6 (Homo sapiens) (UniProt P10635); test: qHTS Assay for Inhibitors and Substrates of Cytochrome P450 2D6 (AID 891);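 further: luciferin methyl ether substrate demethylated by CYP2D6 with NADPH regeneration; on the % scale 0 is the no-effect control and ±100 the full control effect; nearly all actives have a fitted effect of over 60% in size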
In short: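 Human CYP2D6 (5 nM) with 30 uM Luciferin-ME EGE (at Km) in 100 mM KPO4, compound preincubated 10 min, then NADPH regeneration system for 60 min at room temperature. Luciferin read by luminescence; normalized to 1.43 uM quinidine.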

[33] = target: Cytochrome P450 2C19 (Homo sapiens) (UniProt P33261); test: qHTS Assay for Inhibitors and Substrates of Cytochrome P450 2C19 (AID 899)
In short: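 Signal comes from luciferase acting on luciferin released by CYP2C19-mediated hydroxylation of Luciferin-H EGE, 10uM (KM). Assay mix: 5nM enzyme, 50mM KPO4; 60 min at 37C with NADPH regeneration. Data normalized against 57uM ketoconazole.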

[34] = qHTS Assay for Lipid Storage Modulators (AID 1519; calls by dose curve); conditions: Drosophila S3 cells, BODIPY lipid droplet/cell ratio, laser cytometry, cells loaded with oleic acid
In short: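 Cells seeded at 5,000 per well were treated with compounds over a concentration series and loaded with oleic acid (400 uM, as added). Lipid droplet fluorescence (488 nm excitation, 500-530 nm channel) was read by laser-scanning cytometry and normalized to 20 uM Triacsin C.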

[35] = target: Ubiquitin carboxyl-terminal hydrolase 1 (Homo sapiens) (UniProt O94782); test: Inhibitors of USP1/UAF1: Pilot qHTS (AID 504865);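 further: rhodamine fluorescence freed from ubiquitin-rhodamine substrate followed over time; top concentration of the series differs between compounds; on the % scale 0 is the no-effect control and ±100 the full control effect; nearly all actives have a fitted effect of over 35% in size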
In short: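 USP1/UAF1 complex (1nM) preincubated with compound 15 min at room temperature, then Ub-Rho substrate (150nM final) added. Fluorescence read kinetically at 480/540 nm, 6 reads every 60 seconds. Buffer: 50mM HEPES pH 7.8, 0.5mM EDTA, 0.1 mg/ml BSA, 1mM TCEP, 0.01% Tween-20.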

[36] = target: DNA dC->dU-editing enzyme APOBEC-3G (Homo sapiens) (UniProt Q9HC16); test: qHTS for inhibitors of Vif-A3G interactions: Validation (AID 588379); further: 0% is about no effect
In short: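 HeLa cells stably expressing Vif and A3G-eYFP, 700 cells/well, incubated overnight at 37 deg C, then exposed to compound overnight at 37 deg C. Inhibition of Vif-mediated degradation read as increased yellow fluorescence (Ex 488/Em 500-530) by laser-scanning cytometry.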

[37] = P-glycoprotein substrates identified in KB-3-1 adenocarcinoma cell line, qHTS therapeutic library screen (AID 1346986)
In short: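 KB-3-1 parental and colchicine-selected P-gp-overexpressing KB-8-5-11 cells (colchicine omitted during assay), 500 cells/well, dosed in dose-response for 72 h at 37 °C; CellTiter-Glo luminescence. Cytotoxic: curve class -1.1 to -2.4, max response >50%, AC50 < 10 uM.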

[38] = P-glycoprotein substrates identified in KB-8-5-11 adenocarcinoma cell line, qHTS therapeutic library screen (AID 1346987); further: nearly all actives have a fitted effect of over 65% in size
In short: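 KB-8-5-11, a colchicine-selected P-gp-overexpressing KB-3-1 subline, was grown without colchicine for the assay. Cells were seeded at 500 cells/well, dosed in concentration-response and incubated 72 h at 37 degree C, 5% CO2. Viability was read by CellTiter-Glo luminescence.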

[39] = Primary qHTS for inhibitors of nuclear receptor binding SET domain protein 2 (NSD2) in an RCH-ACV wild type WT cells (2C) (AID 1645877); further: on the % scale 0 is the no-effect control and ±100 the full control effect; nearly all actives have a fitted effect of over 70% in size

Cytochrome P450 2C9 (Homo sapiens), sequence (P11712 whole entry, looked up): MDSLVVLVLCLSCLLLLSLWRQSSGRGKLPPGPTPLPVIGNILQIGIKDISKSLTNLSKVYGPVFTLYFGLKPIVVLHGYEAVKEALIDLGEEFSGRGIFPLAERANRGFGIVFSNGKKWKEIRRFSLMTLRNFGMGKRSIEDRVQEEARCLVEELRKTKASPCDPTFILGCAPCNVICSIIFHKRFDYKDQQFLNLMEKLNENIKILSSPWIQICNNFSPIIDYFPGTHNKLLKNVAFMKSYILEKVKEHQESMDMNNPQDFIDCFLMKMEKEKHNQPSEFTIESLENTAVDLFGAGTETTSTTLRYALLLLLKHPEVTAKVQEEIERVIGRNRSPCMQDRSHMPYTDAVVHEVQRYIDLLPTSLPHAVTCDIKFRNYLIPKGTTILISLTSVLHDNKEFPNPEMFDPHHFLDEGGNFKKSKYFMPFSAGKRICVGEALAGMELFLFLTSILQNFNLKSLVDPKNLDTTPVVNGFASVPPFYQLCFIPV
Glucocorticoid receptor (Homo sapiens), sequence (P04150 whole entry, looked up, the tested form may be a part): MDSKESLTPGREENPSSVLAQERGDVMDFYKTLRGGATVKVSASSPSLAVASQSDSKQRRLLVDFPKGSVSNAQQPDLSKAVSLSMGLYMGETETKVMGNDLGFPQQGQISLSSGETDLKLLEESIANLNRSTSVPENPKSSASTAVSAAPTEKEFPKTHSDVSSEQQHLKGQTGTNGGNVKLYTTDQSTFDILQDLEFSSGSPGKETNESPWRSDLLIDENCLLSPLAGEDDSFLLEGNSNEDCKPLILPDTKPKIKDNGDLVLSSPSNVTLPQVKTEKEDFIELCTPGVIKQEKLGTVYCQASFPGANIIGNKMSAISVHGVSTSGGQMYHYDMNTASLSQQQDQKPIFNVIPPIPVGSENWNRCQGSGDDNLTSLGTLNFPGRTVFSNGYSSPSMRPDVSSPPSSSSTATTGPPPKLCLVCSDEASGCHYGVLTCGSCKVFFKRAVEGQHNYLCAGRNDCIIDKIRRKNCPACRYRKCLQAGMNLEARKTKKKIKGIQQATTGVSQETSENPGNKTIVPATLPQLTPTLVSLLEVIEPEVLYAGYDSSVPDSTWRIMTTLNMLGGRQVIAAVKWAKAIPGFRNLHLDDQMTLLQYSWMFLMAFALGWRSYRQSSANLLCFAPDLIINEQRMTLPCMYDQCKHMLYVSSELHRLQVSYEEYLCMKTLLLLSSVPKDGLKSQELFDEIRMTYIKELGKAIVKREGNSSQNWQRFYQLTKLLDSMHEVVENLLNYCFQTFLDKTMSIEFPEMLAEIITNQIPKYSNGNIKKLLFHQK
Cytochrome P450 2D6 (Homo sapiens), sequence (P10635 whole entry, looked up): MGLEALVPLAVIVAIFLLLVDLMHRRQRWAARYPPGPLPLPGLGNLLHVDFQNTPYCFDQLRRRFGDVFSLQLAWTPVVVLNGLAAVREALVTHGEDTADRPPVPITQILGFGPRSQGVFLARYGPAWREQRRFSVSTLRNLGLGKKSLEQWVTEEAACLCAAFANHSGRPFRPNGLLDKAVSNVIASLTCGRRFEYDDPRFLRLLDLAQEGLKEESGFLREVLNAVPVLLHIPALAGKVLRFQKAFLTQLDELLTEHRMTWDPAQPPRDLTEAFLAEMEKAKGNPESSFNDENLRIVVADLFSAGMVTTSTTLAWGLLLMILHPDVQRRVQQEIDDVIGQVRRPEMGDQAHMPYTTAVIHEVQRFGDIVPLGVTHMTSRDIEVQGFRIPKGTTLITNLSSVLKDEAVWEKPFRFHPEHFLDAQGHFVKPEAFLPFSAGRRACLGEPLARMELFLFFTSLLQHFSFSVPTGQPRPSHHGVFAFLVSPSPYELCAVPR
Cytochrome P450 1A2 (Homo sapiens), sequence (P05177 whole entry, looked up): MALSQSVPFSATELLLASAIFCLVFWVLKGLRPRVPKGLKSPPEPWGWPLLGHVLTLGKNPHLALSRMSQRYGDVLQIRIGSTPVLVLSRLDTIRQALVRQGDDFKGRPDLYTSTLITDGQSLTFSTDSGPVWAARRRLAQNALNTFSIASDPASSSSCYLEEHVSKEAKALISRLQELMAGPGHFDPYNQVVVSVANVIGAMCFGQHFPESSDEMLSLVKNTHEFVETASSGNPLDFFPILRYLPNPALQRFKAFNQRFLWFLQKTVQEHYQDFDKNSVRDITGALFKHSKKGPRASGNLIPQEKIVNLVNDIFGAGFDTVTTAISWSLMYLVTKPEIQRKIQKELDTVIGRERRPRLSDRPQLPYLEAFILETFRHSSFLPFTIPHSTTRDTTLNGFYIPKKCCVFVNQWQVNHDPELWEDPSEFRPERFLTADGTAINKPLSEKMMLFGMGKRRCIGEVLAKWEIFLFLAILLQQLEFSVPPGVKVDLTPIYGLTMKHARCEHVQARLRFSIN
Glutathione peroxidase 1 (Homo sapiens), sequence (P07203 whole entry, looked up): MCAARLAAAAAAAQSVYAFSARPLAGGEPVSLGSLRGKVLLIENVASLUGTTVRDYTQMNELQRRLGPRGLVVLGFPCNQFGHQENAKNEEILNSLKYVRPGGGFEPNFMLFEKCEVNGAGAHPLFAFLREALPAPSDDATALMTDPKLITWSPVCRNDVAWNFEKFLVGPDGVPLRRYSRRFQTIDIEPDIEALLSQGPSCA
DNA dC->dU-editing enzyme APOBEC-3G (Homo sapiens), sequence (Q9HC16 whole entry, looked up): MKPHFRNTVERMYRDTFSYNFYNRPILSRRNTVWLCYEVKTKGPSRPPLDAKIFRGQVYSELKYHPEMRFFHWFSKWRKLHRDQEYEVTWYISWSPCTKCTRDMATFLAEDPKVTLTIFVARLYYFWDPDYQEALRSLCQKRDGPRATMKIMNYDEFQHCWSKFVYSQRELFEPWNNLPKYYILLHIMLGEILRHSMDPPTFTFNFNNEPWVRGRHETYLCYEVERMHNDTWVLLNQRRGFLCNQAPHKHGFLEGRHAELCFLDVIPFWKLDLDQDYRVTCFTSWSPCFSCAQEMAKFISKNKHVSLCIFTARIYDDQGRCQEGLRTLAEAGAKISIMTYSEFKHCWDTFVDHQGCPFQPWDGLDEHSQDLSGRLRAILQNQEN
Phospholipid hydroperoxide glutathione peroxidase GPX4 (Homo sapiens), sequence (P36969 whole entry, looked up): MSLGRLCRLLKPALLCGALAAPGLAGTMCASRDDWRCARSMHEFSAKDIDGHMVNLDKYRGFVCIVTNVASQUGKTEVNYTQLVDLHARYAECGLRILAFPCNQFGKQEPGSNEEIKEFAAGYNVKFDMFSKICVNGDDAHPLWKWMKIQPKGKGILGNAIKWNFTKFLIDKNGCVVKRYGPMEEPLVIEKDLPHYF
Ubiquitin carboxyl-terminal hydrolase 1 (Homo sapiens), sequence (O94782 whole entry, looked up): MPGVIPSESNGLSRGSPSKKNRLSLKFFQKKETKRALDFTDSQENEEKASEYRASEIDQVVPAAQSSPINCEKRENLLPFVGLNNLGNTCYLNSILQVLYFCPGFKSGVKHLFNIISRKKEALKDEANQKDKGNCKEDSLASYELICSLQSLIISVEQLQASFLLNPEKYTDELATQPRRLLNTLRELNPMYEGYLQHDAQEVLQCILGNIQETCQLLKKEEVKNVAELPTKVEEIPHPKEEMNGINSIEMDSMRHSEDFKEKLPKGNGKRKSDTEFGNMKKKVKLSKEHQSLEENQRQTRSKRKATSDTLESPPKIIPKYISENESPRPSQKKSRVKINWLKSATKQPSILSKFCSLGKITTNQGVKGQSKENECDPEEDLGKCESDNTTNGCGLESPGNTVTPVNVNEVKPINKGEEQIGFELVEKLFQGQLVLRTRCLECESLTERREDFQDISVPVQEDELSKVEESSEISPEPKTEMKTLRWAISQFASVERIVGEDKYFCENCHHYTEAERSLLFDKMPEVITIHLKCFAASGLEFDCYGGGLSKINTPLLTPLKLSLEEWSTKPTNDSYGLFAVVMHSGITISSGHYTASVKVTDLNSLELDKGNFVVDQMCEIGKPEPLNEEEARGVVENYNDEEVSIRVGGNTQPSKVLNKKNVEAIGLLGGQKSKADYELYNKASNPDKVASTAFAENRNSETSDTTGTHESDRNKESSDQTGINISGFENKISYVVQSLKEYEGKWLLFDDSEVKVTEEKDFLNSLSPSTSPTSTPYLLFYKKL
Calcium and integrin-binding protein 1 (Homo sapiens), sequence (Q99828 whole entry, looked up): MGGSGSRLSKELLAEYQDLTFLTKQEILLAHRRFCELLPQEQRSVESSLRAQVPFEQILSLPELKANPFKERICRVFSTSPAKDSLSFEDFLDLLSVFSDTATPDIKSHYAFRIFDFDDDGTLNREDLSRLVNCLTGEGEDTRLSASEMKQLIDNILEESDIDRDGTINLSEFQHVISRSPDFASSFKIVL
3',5'-cyclic-AMP phosphodiesterase 4B (Homo sapiens), sequence (Q07343 whole entry, looked up): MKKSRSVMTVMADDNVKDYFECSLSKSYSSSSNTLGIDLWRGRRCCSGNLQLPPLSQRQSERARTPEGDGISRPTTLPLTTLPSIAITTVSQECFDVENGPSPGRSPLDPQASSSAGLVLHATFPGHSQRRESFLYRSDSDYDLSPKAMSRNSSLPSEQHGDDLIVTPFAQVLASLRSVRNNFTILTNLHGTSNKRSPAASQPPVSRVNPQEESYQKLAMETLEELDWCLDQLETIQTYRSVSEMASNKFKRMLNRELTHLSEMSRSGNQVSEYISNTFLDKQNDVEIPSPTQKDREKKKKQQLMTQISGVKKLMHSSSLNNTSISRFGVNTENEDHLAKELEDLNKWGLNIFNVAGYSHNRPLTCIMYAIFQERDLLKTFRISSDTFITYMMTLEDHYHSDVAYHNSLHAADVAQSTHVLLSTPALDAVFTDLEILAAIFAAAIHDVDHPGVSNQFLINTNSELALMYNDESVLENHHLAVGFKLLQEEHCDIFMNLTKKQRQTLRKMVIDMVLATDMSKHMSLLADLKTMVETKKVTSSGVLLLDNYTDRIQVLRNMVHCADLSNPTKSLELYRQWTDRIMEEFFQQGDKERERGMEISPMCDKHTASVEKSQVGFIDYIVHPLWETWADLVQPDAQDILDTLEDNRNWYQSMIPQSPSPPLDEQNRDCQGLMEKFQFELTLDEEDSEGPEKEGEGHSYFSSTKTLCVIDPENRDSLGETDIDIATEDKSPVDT

O=C(NCCN1CCC2(CC1)C(=O)NCN2c1cccc(F)c1)c1ccc2ccccc2c1
active: Potency [4] 2.68 µM | Potency [5] 12 µM | Potency [6] 9.16 µM
inactive: Potency [1] | Potency [2] | Potency [3] | Potency [7] | Potency [8] | outcome [9] | Potency [10] | Potency [11] | Potency [12] | Potency [13] | Potency [14] | Potency [15] | Potency [16] | Potency [17] | Potency [18] | Potency [19] | Potency [20] | Potency [21] | Potency [22] | Potency [23]

COc1ccn(C)c(=O)c1C#N
5.59% and -19.6%: max response ([34]; measured here: lipid channel max response)
4.19% and -22.1%: max response ([34]; measured here: cell count channel max response)
inactive: outcome [24] | Potency [25] | activity change, negative = inhibition [26] 6.67% | Potency [27] > 20.6 µM and > 46 µM | Potency [28] > 20.6 µM and > 46 µM | outcome [29] | Potency [30] | Potency [31] | Potency [32] | Potency [33] | activity change, negative = inhibition ([34]; at 25.7 µM (top of the series)) -0.52% | activity change, negative = inhibition ([34]; at 57.5 µM (top of the series)) 1.07% | Potency [35] | Potency [36] | Potency [37] | Potency [38] | Potency [6] | Potency [39] | Potency [7]
